3 compounds from PubChem BioAssay (EPA / NIEHS) can be followed below.

A structure can be active in one record and inactive in another. Activity calls are given as the source filed them. The calls were made as follows: active = hit-call score of the fitted dose curve at least 0.9, where 1 is the maximum; inactive = score below 0.9.

The target of experiment [1] is Bile acid receptor (Homo sapiens) (UniProt Q96RI1). The experiment in a line: ATG_IR1_CIS: Attagene CIS-FACTORIAL HepG2 Assay for human Nuclear Receptor Subfamily 1 Group H Member 4 (NR1H4), IR1 submotif (AID 2282946). The following applies: IR1 reporter transcription, actives raise or lower the signal. In outline:
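Transient MRTU transfection, HepG2; 24 h dosing; RNA → RT-PCR → 6-FAM primer extension → HpaI digest → capillary electrophoresis fluorescence. Gain/loss of signal fitted relative to DMSO.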

Experiment [2] in a line: ATG_GRE_CIS: Attagene CIS-FACTORIAL HepG2 Assay for human Glucocorticoid Response Elements (GRE) (AID 2282947). The settings on record: HepG2 GRE cis-reporter, Attagene multiplex mRNA; actives raise or lower the signal. In short, it runs like this: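 Following 24 h chemical exposure of transiently transfected HepG2 cells, total RNA was reverse-transcribed and reporter cDNA amplified, fluorescently labelled and sized by capillary electrophoresis. Signal gain or loss was fitted relative to DMSO vehicle.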

The nature of experiment [3]: ATG_ISRE_CIS: Attagene CIS-FACTORIAL HepG2 Assay for human Interferon Regulatory Factor 1 (IRF1) binding to an Interferon-Stimulated Response Element (ISRE) (AID 2282948). The settings on record: HepG2 ISRE cis-reporter (Attagene), mRNA transcription readout; actives raise or lower the signal. In short, it runs like this: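 Quantitation relies on labelled RT-PCR fragments separated by capillary electrophoresis. Human HepG2 cells bearing cis-promoter reporter constructs were treated 24 h; DMSO served as baseline for bidirectional fitting.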

A short description of experiment [4]: ATG_M_32_CIS: Attagene CIS-FACTORIAL HepG2 Assay for M32 Transcription Factor (Internal Marker) (AID 2282949).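 Also: background control marker of the multiplexed CIS panel rather than a real target.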 The following applies: HepG2 Attagene cis-factorial M32 reporter, mRNA; actives raise or lower the signal. In short, it runs like this: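 Fluorescent capillary electrophoresis peaks of HpaI-digested, FAM-labelled RT-PCR reporter products give the signal. Source: transiently transfected human liver HepG2 cells, 24 h after chemical dosing; bidirectional fitting against DMSO.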

A short description of experiment [5]: ATG_M_06_CIS: Attagene CIS-FACTORIAL HepG2 Assay for M06 Transcription Factor (Internal Marker) (AID 2282950). The settings on record: HepG2 Attagene CIS-FACTORIAL M06 internal marker reporter; actives raise or lower the signal. In outline: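 Fluorescence-labelled RT-PCR products from cis-promoter reporter units, cut with HpaI and resolved by capillary electrophoresis, give the signal. Cells are human HepG2, dosed for 24 h. Serves as background control, fitted relative to DMSO.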

In experiment [6] the target is Hypoxia-inducible factor 1-alpha (Homo sapiens) (UniProt Q16665). The experiment can be described thus: ATG_HIF1a_CIS: Attagene CIS-FACTORIAL HepG2 Assay for human Hypoxia Inducible Factor 1 (HIF1A) (AID 2282951). The following applies: HepG2 Attagene cis-factorial HIF1a reporter transcription; actives raise or lower the signal. In short, it runs like this:
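Fluorescence intensity of capillary-separated, 6-FAM-labelled reporter amplicons gives mRNA induction in HepG2 cells carrying transfected cis-promoter reporter units; cells exposed 24 h, responses fitted up or down from DMSO.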

Experiment [7] has as its target Hepatocyte nuclear factor 6 (Homo sapiens) (UniProt Q9UBC0). The experiment can be described thus: ATG_HNF6_CIS: Attagene CIS-FACTORIAL HepG2 Assay for human Hepatocyte Nuclear Factor 6 (HNF6) (AID 2282952). The settings on record: HepG2 Attagene cis-factorial HNF6 reporter transcription; actives raise or lower the signal. In short, it runs like this: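 Transiently transfected HepG2 cells expressing cis-regulated reporter transcription units were exposed to chemical for 24 h in a 24-well format. Reporter transcript abundance was determined by fluorescence capillary electrophoresis.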

The target in experiment [8] is Heat shock factor protein 1 (Homo sapiens) (UniProt Q00613). The experiment in a line: ATG_HSE_CIS: Attagene CIS-FACTORIAL HepG2 Assay for human Heat Shock Transcription Factor 1 (HSE) (AID 2282953). The settings on record: HepG2 HSE cis-reporter, Attagene RNA transcription; actives raise or lower the signal. In short, it runs like this:
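After a 24 h incubation with test chemical, transfected HepG2 cells were harvested for RNA; reporter transcripts were measured by RT-PCR and capillary electrophoresis. Values reflect gain or loss of signal relative to DMSO.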

A short description of experiment [9]: ATG_MRE_CIS: Attagene CIS-FACTORIAL HepG2 Assay for human Metal Responsive Element (MRE) (AID 2282954). The settings on record: HepG2 MRE cis-reporter transcription, Attagene multiplex; actives raise or lower the signal. In short, it runs like this: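 Step one: transfect HepG2 with cis-regulated reporter units. Step two: dose 24 h. Step three: isolate RNA, RT-PCR, 6-FAM label, HpaI digest, capillary electrophoresis. Fit bidirectionally to DMSO.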

Experiment [10] is described as follows: ATG_PBREM_CIS: Attagene CIS-FACTORIAL HepG2 Assay for human Phenobarbital-responsive Enhancer Module (PBREM) (AID 2282955). The following applies: HepG2 PBREM cis-reporter, Attagene multiplexed transcription; actives raise or lower the signal. In outline: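 Cells were transfected with cis-element reporter units and treated for 24 h, after which RNA was extracted and reporter transcripts measured by RT-PCR and capillary electrophoresis.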

Experiment [11] addresses Paired box protein Pax-6 (Homo sapiens) (UniProt P26367). The experiment in a line: ATG_Pax6_CIS: Attagene CIS-FACTORIAL HepG2 Assay for human Paired Box 6 (PAX6) (AID 2282956). The settings on record: HepG2 CIS-FACTORIAL PAX6 reporter transcription, RNA readout; actives raise or lower the signal. In outline: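 After twenty-four hours of chemical exposure, transfected HepG2 cells are harvested for RNA. Cis-promoter reporter transcripts are amplified, fluorescently labelled and sized by capillary electrophoresis, with gain and loss of signal scored against DMSO.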

Experiment [12] in a line: ATG_PXRE_CIS: Attagene CIS-FACTORIAL HepG2 Assay for human Pregnane X Receptor Element (PXRE) (AID 2282957). The following applies: HepG2 Attagene CIS-FACTORIAL PXRE reporter, mRNA; actives raise or lower the signal. In outline: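 Cis-element reporter mRNA in human hepatoma HepG2 cells is measured 24 h post-dosing by RT-PCR, primer-extension labeling and capillary electrophoresis; gain or loss of signal is fitted relative to DMSO.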

Experiment [13] can be described thus: ATG_PPRE_CIS: Attagene CIS-FACTORIAL HepG2 Assay for human Peroxisome Proliferator-activated Response Element (PPRE) (AID 2282958). The settings on record: HepG2 PPRE cis-element reporter, Attagene transcription factor profiling; actives raise or lower the signal. In outline: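 In this cell-based multiplex, a PPRE cis element drives a reporter sequence in transiently transfected HepG2 cells. Following 24 h treatment, labeled cDNA amplicons are sized and quantified by capillary electrophoresis, with DMSO defining baseline.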

Experiment [14] in a line: ATG_RORE_CIS: Attagene CIS-FACTORIAL HepG2 Assay for human RAR-related Orphan Receptor Element (RORE) (AID 2282959). The settings on record: HepG2 Attagene cis-factorial RORE reporter, mRNA; actives raise or lower the signal. In outline:
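Endogenous factor activity at a cis response element is read as reporter transcript levels in HepG2 cells, 24 h post-dose. Transcripts are quantified by RT-PCR with capillary electrophoresis, and data fitted in both directions against DMSO.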

Experiment [15] in a line: ATG_Sox_CIS: Attagene CIS-FACTORIAL HepG2 Assay for human SRY-box transcription factor (SOX) (AID 2282960). The settings on record: HepG2 Attagene cis-factorial SOX reporter, mRNA; actives raise or lower the signal. In short, it runs like this: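 Measures mRNA induction of a SOX1-associated reporter in HepG2 after 24 h dosing. Fluorescently labelled RT-PCR fragments are separated by capillary electrophoresis, and gain or loss relative to DMSO control is fitted.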

Experiment [16] concerns the target Transcription factor Sp1 (Homo sapiens) (UniProt P08047). The experiment in a line: ATG_Sp1_CIS: Attagene CIS-FACTORIAL HepG2 Assay for human Specificity Protein 1 (Sp1) (AID 2282961). The settings on record: HepG2 Sp1 cis-reporter transcription, actives raise or lower the signal. In outline: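 Cells: HepG2, transiently transfected with cis-regulated multiplexed reporters. Exposure: 24 h. Detection: reporter transcripts amplified, fluorescently labeled, restriction-digested and sized by capillary electrophoresis. Analysis: bidirectional fit relative to DMSO.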

A short description of experiment [17]: ATG_SREBP_CIS: Attagene CIS-FACTORIAL HepG2 Assay for human Sterol Regulatory Element Binding (SREBP) (AID 2282962). The following applies: HepG2 Attagene cis-factorial SREBP reporter, mRNA; actives raise or lower the signal. In outline: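 Twenty-four hours after chemical dosing of transfected HepG2 cultures, reporter RNA was converted to cDNA, amplified, end-labelled with 6-FAM and resolved by capillary electrophoresis. Responses were fitted relative to DMSO.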

Experiment [18] concerns the target Signal transducer and activator of transcription 3 (Homo sapiens) (UniProt P40763). The experiment in a line: ATG_STAT3_CIS: Attagene CIS-FACTORIAL HepG2 Assay for human Signal Transducer and Activator of Transcription 3 (STAT3) (AID 2282963). The settings on record: HepG2, Attagene cis-factorial STAT3 reporter transcription; actives raise or lower the signal. In short, it runs like this: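 Transcript-level reporter assay. HepG2 transient MRTU transfection, 24 h exposure, fluorescence detection after RT-PCR and CE; DMSO baseline.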

Experiment [19] in a line: ATG_TA_CIS: Attagene CIS-FACTORIAL HepG2 Assay for human TA Basal Promoter (AID 2282964). The settings on record: HepG2 Attagene CIS-factorial TA basal promoter reporter; actives raise or lower the signal. In short, it runs like this: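 Multiplexed mRNA reporter assay, HepG2, 24 h. Reporter cDNA amplified, 6-FAM primer-extended, HpaI-cut, CE-sized; DMSO = negative control and baseline.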

A short description of experiment [20]: ATG_TCF_b_cat_CIS: Attagene CIS-FACTORIAL HepG2 Assay for human T-Cell-Factor with beta-catenin (TCF/b-cat) (AID 2282965). The settings on record: HepG2 TCF/beta-catenin cis-reporter transcription, actives raise or lower the signal. In short, it runs like this: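 HepG2 cells transiently transfected with multiple cis-promoter-regulated reporter transcription units, so endogenous transcription factor activity is measured. Reporter mRNA read 24 hours after dosing by RT-PCR, fluorescent labelling and capillary electrophoresis; bidirectional fitting against DMSO.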

Sequence of Transcription factor Sp1 (Homo sapiens) (P08047 whole entry, looked up): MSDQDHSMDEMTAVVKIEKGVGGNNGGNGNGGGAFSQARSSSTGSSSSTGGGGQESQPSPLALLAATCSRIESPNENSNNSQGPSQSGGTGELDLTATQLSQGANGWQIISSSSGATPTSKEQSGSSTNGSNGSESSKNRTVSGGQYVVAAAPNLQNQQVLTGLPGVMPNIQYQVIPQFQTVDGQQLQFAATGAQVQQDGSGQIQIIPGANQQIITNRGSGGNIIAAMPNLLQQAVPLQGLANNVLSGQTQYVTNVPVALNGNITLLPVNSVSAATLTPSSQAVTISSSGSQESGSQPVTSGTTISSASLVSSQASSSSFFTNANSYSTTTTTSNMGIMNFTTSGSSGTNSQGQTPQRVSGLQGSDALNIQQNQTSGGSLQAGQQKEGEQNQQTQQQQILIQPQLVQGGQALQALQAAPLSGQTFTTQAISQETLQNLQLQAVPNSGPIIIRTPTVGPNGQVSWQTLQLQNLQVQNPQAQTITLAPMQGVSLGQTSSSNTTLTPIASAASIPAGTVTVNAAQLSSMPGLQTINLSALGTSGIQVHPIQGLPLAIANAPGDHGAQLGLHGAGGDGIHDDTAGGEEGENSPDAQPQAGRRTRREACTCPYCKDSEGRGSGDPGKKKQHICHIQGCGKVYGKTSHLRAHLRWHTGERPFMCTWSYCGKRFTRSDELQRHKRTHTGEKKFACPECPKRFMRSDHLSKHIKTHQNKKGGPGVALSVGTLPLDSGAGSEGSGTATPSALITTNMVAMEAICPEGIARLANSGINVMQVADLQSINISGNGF
Sequence of Hypoxia-inducible factor 1-alpha (Homo sapiens) (Q16665 whole entry, looked up): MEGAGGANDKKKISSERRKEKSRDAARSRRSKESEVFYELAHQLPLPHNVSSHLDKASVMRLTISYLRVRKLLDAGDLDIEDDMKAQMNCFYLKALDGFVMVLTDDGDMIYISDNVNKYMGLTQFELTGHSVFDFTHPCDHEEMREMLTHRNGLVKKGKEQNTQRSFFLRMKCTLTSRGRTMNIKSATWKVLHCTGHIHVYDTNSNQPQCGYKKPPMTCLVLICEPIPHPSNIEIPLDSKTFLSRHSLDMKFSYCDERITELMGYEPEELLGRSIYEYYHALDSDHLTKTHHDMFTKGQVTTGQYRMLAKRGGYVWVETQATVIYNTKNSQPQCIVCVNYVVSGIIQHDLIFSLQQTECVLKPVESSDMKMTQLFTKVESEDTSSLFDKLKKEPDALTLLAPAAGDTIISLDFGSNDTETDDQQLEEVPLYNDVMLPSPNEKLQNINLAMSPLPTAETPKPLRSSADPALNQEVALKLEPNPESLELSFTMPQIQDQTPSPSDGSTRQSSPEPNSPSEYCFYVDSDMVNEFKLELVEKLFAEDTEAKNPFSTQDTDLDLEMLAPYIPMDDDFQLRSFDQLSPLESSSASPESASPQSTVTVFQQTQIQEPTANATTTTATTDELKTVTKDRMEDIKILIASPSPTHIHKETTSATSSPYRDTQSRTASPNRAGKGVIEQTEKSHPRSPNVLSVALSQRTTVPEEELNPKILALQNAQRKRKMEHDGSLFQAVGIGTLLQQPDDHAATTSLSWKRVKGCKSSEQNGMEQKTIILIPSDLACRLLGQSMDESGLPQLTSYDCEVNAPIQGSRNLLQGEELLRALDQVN
Sequence of Heat shock factor protein 1 (Homo sapiens) (Q00613 whole entry, looked up): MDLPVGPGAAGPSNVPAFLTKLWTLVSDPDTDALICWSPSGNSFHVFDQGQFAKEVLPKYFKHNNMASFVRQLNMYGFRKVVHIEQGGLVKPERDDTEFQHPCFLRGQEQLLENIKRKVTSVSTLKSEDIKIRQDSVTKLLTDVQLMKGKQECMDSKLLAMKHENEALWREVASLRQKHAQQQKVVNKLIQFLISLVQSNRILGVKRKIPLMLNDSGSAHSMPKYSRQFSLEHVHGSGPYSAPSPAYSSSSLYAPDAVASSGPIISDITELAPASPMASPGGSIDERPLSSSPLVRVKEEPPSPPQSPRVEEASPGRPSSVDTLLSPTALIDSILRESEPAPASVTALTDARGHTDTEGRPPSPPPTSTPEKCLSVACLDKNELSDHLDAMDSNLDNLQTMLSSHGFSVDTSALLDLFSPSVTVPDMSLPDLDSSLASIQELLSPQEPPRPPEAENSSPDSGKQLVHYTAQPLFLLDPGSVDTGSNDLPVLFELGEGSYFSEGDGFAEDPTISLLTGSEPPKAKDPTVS
Sequence of Signal transducer and activator of transcription 3 (Homo sapiens) (P40763 whole entry, looked up): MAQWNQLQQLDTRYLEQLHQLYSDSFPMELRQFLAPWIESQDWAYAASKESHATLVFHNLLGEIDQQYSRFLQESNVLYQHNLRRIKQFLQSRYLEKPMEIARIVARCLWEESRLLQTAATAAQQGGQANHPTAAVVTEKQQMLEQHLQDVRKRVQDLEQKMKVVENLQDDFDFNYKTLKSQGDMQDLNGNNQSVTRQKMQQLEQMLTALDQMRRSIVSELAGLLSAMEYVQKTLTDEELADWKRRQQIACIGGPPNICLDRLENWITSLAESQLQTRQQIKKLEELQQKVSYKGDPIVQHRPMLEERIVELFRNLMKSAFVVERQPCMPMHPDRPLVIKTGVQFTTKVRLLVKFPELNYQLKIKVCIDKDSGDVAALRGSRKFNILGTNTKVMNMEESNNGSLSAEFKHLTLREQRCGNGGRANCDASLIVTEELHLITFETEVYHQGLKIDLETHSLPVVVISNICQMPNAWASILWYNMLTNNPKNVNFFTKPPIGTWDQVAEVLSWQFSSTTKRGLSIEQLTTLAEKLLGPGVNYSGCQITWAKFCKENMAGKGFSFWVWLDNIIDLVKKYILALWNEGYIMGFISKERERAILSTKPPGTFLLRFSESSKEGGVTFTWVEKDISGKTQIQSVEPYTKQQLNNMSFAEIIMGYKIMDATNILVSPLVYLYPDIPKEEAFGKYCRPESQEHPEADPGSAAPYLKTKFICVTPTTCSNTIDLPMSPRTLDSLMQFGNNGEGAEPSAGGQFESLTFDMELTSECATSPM
Sequence of Hepatocyte nuclear factor 6 (Homo sapiens) (Q9UBC0 whole entry, looked up): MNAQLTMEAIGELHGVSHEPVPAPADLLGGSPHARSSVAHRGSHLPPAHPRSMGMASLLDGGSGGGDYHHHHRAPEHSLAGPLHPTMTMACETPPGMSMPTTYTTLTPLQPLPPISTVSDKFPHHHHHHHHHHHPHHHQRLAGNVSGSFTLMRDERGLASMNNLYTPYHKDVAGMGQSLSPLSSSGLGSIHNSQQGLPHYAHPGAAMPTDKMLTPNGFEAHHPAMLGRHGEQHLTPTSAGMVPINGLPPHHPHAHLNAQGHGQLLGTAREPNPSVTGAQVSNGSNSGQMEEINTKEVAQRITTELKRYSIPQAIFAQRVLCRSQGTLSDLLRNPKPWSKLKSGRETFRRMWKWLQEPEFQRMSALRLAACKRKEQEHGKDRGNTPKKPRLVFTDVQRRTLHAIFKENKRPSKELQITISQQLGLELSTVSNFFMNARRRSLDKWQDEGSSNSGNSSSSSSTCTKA
Sequence of Bile acid receptor (Homo sapiens) (Q96RI1 whole entry, looked up): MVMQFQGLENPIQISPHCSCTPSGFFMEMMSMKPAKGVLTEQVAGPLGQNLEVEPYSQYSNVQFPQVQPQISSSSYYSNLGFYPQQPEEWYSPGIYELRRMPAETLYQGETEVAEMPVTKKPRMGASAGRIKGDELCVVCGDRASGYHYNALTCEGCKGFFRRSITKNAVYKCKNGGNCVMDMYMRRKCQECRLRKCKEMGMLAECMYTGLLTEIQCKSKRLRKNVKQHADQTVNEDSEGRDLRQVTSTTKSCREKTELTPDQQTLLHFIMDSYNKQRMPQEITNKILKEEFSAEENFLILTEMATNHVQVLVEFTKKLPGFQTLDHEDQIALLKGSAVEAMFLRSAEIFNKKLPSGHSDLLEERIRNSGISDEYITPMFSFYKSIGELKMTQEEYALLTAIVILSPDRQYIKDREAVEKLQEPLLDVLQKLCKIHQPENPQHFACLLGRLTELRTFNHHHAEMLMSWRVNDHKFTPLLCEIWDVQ
Sequence of Paired box protein Pax-6 (Homo sapiens) (P26367 whole entry, looked up): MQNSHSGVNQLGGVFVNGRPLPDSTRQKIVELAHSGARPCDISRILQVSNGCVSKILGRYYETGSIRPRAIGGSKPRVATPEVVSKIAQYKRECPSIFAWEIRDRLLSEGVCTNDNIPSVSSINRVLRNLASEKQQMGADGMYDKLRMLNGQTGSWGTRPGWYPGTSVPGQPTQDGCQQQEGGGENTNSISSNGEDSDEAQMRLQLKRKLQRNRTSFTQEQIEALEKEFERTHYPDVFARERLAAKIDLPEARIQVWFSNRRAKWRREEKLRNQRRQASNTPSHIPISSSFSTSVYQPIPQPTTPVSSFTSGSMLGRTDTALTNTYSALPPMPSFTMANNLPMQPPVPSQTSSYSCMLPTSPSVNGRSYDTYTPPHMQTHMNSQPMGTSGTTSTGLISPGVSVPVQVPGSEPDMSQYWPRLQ

As for `CCN(CC)C1CCCCC1`, the compound was classed as inactive in experiment [1], in [2], in experiment [3], in experiment [4], in experiment [5] and in experiment [6]. Besides, the compound was classed as inactive in experiment [7], in [8], in [9], in experiment [10], in [11] and in [12]. Also, the result in experiment [13], in [14], in [15], in [16], in [17] and in experiment [18] was inactive. Also, the result in [19] and in experiment [20] was inactive.

Regarding `c1ccc2c(c1)sc1ccccc12`, the call in experiment [1], in experiment [2], in experiment [3], in experiment [4], in experiment [5] and in [6] was inactive. Also, the outcome in [7], in experiment [8], in experiment [9], in experiment [10], in experiment [11] and in experiment [12] was inactive. The compound was called inactive in experiment [13], in experiment [14], in [15], in experiment [16], in experiment [18] and in experiment [19]. Moreover, the outcome in experiment [20] was inactive.

Regarding `OCC(F)(F)OC(F)(F)C(F)(F)OC(F)(F)C(F)(F)OC(F)(F)F`, the result in experiment [1], in experiment [2], in experiment [3], in [4], in experiment [5] and in experiment [6] was inactive. In addition, the result in experiment [7], in [8], in experiment [9], in [10], in [11] and in [12] was inactive. For the same compound, the result in [13], in experiment [14], in experiment [15], in [16], in experiment [18] and in [19] was inactive. The outcome in experiment [20] was inactive. For the same compound, the concentration at half-maximal activity (AC50) in experiment [3] was 90 µM (active); in experiment [8], 75.6 µM (active); in experiment [9], 75.7 µM (active).
